Reference: PubChem BioAssay (Tox21)
Records with an inconclusive call do not appear. Activity calls are given as the source filed them. Unless noted, calls follow the shape of the full dose curve.

Tests used:
[1] = Nuclear factor erythroid 2-related factor 2/antioxidant responsive element (Nrf2/ARE) small molecule agonists: qHTS cell viability counter screen in human keratinocytes (AID 1919968; active = well fitted curve in the direction sought with a large enough effect in the repeat runs; an effect the other way counts as inactive or inconclusive; also: nearly all actives have a fitted effect of over 55% in size; also: potency is read from the fitted curve at half-maximal effect)
How it was run: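 Cells of the KeratinoSens line were plated at 1,500 per well and left for 5 h before compound transfer from DMSO stocks. After a 23 h incubation (37 C, 5% CO2), CellTiter-Fluor was added. Signal was taken as fluorescence intensity 1 h later.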

[2] = Nuclear factor erythroid 2-related factor 2/antioxidant responsive element (Nrf2/ARE) small molecule agonists: luciferase reporter gene qHTS assay in human keratinocytes (AID 1919969); also: nearly all actives have a fitted effect of over 35% in size; also: potency is read from the fitted curve at half-maximal effect
[3] = molecular target: Gonadotropin-releasing hormone receptor (Homo sapiens) (UniProt P30968); experiment: Human gonadotropin-releasing hormone receptor (GnRHR) small molecule agonists, calcium flux assay in GnRHR-HEK293 cells (AID 1920063); also: nearly all actives have a fitted effect of over 35% in size; also: potency is read from the fitted curve at half-maximal effect
Gonadotropin-releasing hormone receptor (Homo sapiens), sequence (P30968 whole entry, looked up): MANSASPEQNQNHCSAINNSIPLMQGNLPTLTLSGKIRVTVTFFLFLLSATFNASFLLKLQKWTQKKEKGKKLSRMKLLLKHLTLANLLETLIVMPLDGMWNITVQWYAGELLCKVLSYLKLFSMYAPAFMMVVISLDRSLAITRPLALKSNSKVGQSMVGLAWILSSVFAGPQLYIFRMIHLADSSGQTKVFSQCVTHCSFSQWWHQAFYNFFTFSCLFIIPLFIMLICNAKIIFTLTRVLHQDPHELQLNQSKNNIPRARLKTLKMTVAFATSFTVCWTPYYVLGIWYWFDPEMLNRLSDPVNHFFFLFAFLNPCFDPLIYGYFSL
How it was run: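 Compounds dissolved in DMSO are pin-transferred onto dye-loaded GnRHR-HEK293 cells, which were seeded 18 h before at 37 C/5% CO2. Calcium signal is read as fluorescence intensity at 1 s intervals for 3 min.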

[4] = G protein-coupled receptor (GPCR) small molecule agonists, calcium flux assay: HEK293 wild type cell line counter screen (AID 1920065); also: potency is read from the fitted curve at half-maximal effect
How it was run: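 Tox21 10K compounds, 15 concentrations each in triplicate, pin-transferred in DMSO onto dye-loaded cells; kinetic read at 480/540 nm for 3 min, 1 s intervals.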

[5] = p53 small molecule agonists, cell-based qHTS assay with rat liver microsomes: qHTS cell viability counter screen (AID 1963580); also: nearly all actives have a fitted effect of over 45% in size; also: potency is read from the fitted curve at half-maximal effect
How it was run: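 Cytotoxicity counter screen: intracellular ATP measured by CellTiter-Glo luminescence in the same wells as the beta-lactamase reporter read, on HCT-116 p53RE-bla cells exposed 16 h at 37 C to compounds with rat liver microsomes and NADPH, each 0.5 mg/mL final.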

[6] = p53 small molecule agonists, cell-based qHTS assay: qHTS cell viability counter screen (AID 1963581); also: nearly all actives have a fitted effect of over 45% in size; also: potency is read from the fitted curve at half-maximal effect
How it was run: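 ATP content measured by luminescence in HCT-116 p53RE-bla cells treated 16 h at 37 C, same wells as the reporter screen.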

[7] = molecular target: 5-hydroxytryptamine receptor 2A (Homo sapiens) (UniProt P28223); experiment: 5-hydroxytryptamine receptor 2A (HTR2A) small molecule antagonists, cell-based qHTS assay (AID 1963586); also: nearly all actives have a fitted effect of over 45% in size; also: potency is read from the fitted curve at half-maximal effect
5-hydroxytryptamine receptor 2A (Homo sapiens), sequence (P28223 whole entry, looked up): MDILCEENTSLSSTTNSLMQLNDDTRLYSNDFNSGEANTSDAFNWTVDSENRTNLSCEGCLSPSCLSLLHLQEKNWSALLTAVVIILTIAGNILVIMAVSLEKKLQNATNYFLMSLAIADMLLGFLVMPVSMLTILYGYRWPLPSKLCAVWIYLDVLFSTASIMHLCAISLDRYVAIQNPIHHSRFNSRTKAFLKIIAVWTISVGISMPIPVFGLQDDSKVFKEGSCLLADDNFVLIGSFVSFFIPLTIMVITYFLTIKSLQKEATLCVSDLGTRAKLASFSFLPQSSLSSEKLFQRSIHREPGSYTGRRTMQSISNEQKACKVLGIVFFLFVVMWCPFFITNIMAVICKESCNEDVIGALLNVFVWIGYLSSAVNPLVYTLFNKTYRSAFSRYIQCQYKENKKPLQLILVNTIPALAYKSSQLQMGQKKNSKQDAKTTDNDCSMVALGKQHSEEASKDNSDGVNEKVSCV
How it was run: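 CHO cells stably expressing human HTR2A were plated for 18 h at 37 C, then loaded with calcium dye for 1 h. Compounds were preincubated 5 min at room temperature before DOI (4 nM solution) was added. Kinetic fluorescence was read for 3 min.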

[8] = molecular target: 5-hydroxytryptamine receptor 2A (Homo sapiens) (UniProt P28223); experiment: 5-hydroxytryptamine receptor 2A (HTR2A) small molecule agonists, cell-based qHTS assay (AID 1963587); also: nearly all actives have a fitted effect of over 30% in size; also: potency is read from the fitted curve at half-maximal effect
How it was run: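 CHO cells stably expressing human HTR2A, plated 18 h, loaded with calcium dye 1 h at 37 C. Agonist mode: compounds added and intracellular calcium fluorescence recorded kinetically for 2 min at 1 sec intervals.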

[9] = molecular target: Muscarinic acetylcholine receptor M1 (Homo sapiens) (UniProt P11229); experiment: Cholinergic receptor muscarinic 1 (CHRM1) small molecule antagonists, cell-based qHTS assay (AID 1963588); also: nearly all actives have a fitted effect of over 40% in size
Muscarinic acetylcholine receptor M1 (Homo sapiens), sequence (P11229 whole entry, looked up): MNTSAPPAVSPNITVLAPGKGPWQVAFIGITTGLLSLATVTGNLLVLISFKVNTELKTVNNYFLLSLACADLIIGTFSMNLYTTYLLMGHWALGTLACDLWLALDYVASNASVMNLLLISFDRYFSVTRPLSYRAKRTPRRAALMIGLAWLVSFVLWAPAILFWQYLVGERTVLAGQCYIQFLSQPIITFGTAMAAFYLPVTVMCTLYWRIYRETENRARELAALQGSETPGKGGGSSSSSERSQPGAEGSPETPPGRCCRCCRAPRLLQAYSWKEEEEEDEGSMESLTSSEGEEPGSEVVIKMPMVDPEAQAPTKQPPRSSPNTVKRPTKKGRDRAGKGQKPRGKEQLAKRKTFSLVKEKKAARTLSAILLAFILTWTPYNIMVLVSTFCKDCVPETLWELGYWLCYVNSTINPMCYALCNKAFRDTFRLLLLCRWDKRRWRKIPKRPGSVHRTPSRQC
How it was run: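 Compounds were tested at 15 concentrations in three independent runs. Dye-loaded CHRM1-CHO cells were exposed 5 min at room temperature before stimulation by acetylcholine added at 50nM. Intracellular calcium was read kinetically on FDSS for 3 min.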

[10] = molecular target: Muscarinic acetylcholine receptor M1 (Homo sapiens) (UniProt P11229); experiment: Cholinergic receptor muscarinic 1 (CHRM1) small molecule agonists, cell-based qHTS assay (AID 1963589); also: nearly all actives have a fitted effect of over 35% in size; also: potency is read from the fitted curve at half-maximal effect
How it was run: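 Homogeneous fluorescence calcium flux, agonist mode. Human M1-expressing CHO cells; compound dosed at 15 concentrations, three independent runs; signal sampled every 1 sec.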

[11] = cAMP Responsive Elements (CRE) small molecule agonists, cell-based qHTS assay (AID 1963590)
How it was run: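 HEK 293T cells stably bearing CRE-bla were plated at 2,000 cells per well and rested 18 h. Compounds, positive controls or DMSO were added for 3 h at 37 C. LiveBLAzer B/G substrate was then loaded for 2 h at room temperature.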

[12] = molecular target: Beta-2 adrenergic receptor (Homo sapiens) (UniProt P07550); experiment: Adrenergic beta2 receptor (ADRB2) small molecule antagonists, cell-based qHTS assay (AID 1963592); also: nearly all actives have a fitted effect of over 50% in size; also: potency is read from the fitted curve at half-maximal effect
Beta-2 adrenergic receptor (Homo sapiens), sequence (P07550 whole entry, looked up): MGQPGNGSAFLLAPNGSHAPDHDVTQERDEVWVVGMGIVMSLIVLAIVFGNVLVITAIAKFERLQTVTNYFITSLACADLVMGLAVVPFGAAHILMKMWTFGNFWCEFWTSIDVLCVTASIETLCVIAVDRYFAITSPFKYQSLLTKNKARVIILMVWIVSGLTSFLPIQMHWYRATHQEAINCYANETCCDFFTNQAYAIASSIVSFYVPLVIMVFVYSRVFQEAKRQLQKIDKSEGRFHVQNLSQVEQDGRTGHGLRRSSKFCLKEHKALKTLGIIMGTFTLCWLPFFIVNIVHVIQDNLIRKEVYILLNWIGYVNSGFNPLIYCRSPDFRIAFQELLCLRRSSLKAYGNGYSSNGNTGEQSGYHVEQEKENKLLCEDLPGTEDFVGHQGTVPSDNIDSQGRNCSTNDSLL
How it was run: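 Assay format: CHO-ADRB2 cells, 18-20hr seeding at 37C/5% CO2, then compound plus 1nM isoproterenol agonist mix for 0.5hr RT. Homogeneous time-resolved fluorescence cAMP detection after 1hr, expressed as 665/615 nm ratio.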

[13] = molecular target: D(2) dopamine receptor (Homo sapiens) (UniProt P14416); experiment: Dopamine D2 receptor (DRD2) small molecule agonists, cell-based qHTS assay (AID 1963594); also: nearly all actives have a fitted effect of over 35% in size
D(2) dopamine receptor (Homo sapiens), sequence (P14416 whole entry, looked up): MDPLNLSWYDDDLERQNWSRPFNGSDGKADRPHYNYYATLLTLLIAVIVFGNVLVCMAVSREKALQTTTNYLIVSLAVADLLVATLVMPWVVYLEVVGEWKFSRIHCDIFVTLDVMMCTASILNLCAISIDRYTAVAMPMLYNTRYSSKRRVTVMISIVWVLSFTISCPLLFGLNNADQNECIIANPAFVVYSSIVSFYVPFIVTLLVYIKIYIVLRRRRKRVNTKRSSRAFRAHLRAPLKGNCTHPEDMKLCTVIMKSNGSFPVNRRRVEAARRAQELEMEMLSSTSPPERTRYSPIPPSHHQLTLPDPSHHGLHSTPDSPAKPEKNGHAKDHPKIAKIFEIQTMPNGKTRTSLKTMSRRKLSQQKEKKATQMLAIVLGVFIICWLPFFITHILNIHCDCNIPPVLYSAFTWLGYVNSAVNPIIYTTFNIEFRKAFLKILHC
How it was run: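 HEK293 cells stably expressing human DRD2, pre-treated with PDE inhibitor Ro20-1724 (0.1 mM final) and compound 10 min at room temperature, then stimulated with NKH477 (200nM […]) for 30 min. cAMP read by HTRF (665/620 nm).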

[14] = molecular target: D(2) dopamine receptor (Homo sapiens) (UniProt P14416); experiment: Dopamine D2 receptor (DRD2) small molecule antagonists, cell-based qHTS assay (AID 1963595; active = well fitted inhibition curve with a large enough effect in the signal ratio in the repeat runs, with a control signal flat; the % refers to the signal ratio; also: potency is read from the fitted curve at half-maximal effect)
How it was run: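 Antagonism was scored as restored cAMP in HEK293-DRD2 cells. These cells were stimulated with 200 nM NKH477 and 12 nM quinpirole for 30 min at room temperature, in the presence of 0.1 mM Ro20-1724.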

[15] = p53 small molecule agonists, cell-based qHTS assay with human liver microsomes: qHTS cell viability counter screen (AID 1963579); also: nearly all actives have a fitted effect of over 45% in size; also: potency is read from the fitted curve at half-maximal effect
How it was run: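 After the 460/530 nm beta-lactamase read, CellTiter-Glo was added to the same wells and luminescence measured after 30 min at room temperature, giving viability of p53RE-bla cells treated 16 h with compounds plus microsomes and NADPH.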

[16] = cAMP Responsive Elements (CRE) small molecule antagonists, cell-based qHTS assay (AID 1963591; active = well fitted inhibition curve with a large enough effect in the signal ratio in the repeat runs, not every such curve was filed as active; the % refers to the signal ratio)
How it was run: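 First, CRE-bla HEK293T cells settled 18 h at 37 C. Next, compound and 0.25 uM final NKH477 were applied for 3 h. Last, LiveBLAzer B/G substrate was loaded for 2 h at room temperature.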

[17] = p53 small molecule agonists, cell-based qHTS assay with human liver microsomes (AID 1963577);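 also: p53 response element beta-lactamase reporter cells with liver microsomes plus NADPH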
How it was run: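 Steps: plate p53RE-bla cells, incubate 5 h at 37 C; add compound in DMSO; add microsomes (0.5 mg/mL final) and NADPH (0.5 mg/mL final); incubate 16 h at 37 C; add LiveBLAzer, 2 h RT; read fluorescence.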

[18] = p53 small molecule agonists, cell-based qHTS assay with rat liver microsomes (AID 1963578)
How it was run: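 Metabolic activation is supplied by rat liver microsomes with NADPH (each 0.5 mg/mL final). p53RE-bla cells incubate with compound 16 h at 37 C; reporter activity is measured by LiveBLAzer fluorescence.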

[19] = p53 small molecule agonists, cell-based qHTS assay (AID 1963582; active = well fitted activation curve with a large enough effect in the signal ratio in the repeat runs, not every such curve was filed as active; the % refers to the signal ratio; also: potency is read from the fitted curve at half-maximal effect)
How it was run: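 16 h compound exposure (37 C) of p53 response element–bla cells, preceded by 5 h recovery at 37 C/5% CO2; read-out via LiveBLAzer B/G FRET substrate, 2 h RT, fluorescence intensity.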

[20] = molecular target: KiSS-1 receptor (Homo sapiens) (UniProt Q969F8); experiment: Human kisspeptin (KISS1R) small molecule agonists, calcium flux assay in KISS1R-HEK293 cells (AID 1920064; active = well fitted curve in the direction sought with a large enough effect in the repeat runs; an effect the other way counts as inactive or inconclusive)
KiSS-1 receptor (Homo sapiens), sequence (Q969F8 whole entry, looked up): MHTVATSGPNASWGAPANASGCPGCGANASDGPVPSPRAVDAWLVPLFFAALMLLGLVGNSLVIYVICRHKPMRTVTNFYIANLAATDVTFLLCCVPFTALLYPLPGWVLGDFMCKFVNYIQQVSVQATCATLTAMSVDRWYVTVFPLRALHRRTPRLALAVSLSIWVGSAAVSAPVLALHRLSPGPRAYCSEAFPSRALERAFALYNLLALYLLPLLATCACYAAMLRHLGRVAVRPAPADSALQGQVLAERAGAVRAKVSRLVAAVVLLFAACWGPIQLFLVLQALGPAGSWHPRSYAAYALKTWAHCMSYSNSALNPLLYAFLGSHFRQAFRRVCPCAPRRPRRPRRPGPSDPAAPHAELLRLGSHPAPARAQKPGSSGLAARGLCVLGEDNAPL
How it was run: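 Cell line: HEK293, stable human KISS1R. Dye loading 1 h at 37 C after 18 h culture. Read: kinetic fluorescence, 480/540 nm, 3 min at 1 s intervals.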

Measured: Potency

NNC(N)=O
inactive: [1] | [2] | [3] | [4] | [5] | [6] | [7] | [8] | [9] | [10] | [11] | [12] | [13] | [14]

CCOC(=O)NC(O)C(Cl)(Cl)Cl (stereo not drawn)
inactive: [1] | [2] | [3] | [4] | [15] | [5] | [7] | [8] | [9] | [10] | [11] | [16] | [13] | [14]

COc1cccc([C@@]2(O)CCCC[C@@H]2CN(C)C)c1
inactive: [1] | [2] | [3] | [4] | [17] | [18] | [15] | [5] | [19] | [11] | [16] | [12] | [13] | [14]

N[C@@H](Cc1ccc(Oc2cc(I)c(O)c(I)c2)c(I)c1)C(=O)O
inactive: [1] | [2] | [3] | [4] | [17] | [18] | [15] | [5] | [6] | [19] | [9] | [10] | [11] | [16] | [13] | [14]

Cc1ccc(S(=O)(=O)N[C@@H](CCCCN)C(=O)CCl)cc1
inactive: [1] | [2] | [3] | [4] | [15] | [5] | [6] | [8] | [9] | [10] | [11] | [16] | [12] | [13] | [14]

Cc1ccc(N(SC(F)(Cl)Cl)S(=O)(=O)N(C)C)cc1
inactive: [17] | [18] | [6] | [7]
active: [1] 27.3 µM | [2] 7.7 µM | [3] 34.7 µM | [4] 38.9 µM | [15] 16.2 µM | [10] 49 µM | [14] 3.06 µM

CCCCCCCCCCCCCC[P+](CCCCCC)(CCCCCC)CCCCCC (tested in a mixture with another compound)
inactive: [2] | [3] | [4] | [17] | [18] | [7] | [8] | [9] | [10] | [12] | [13]
active: [1] 6.86 µM | [5] 16.2 µM | [6] 14.5 µM | [14] 54.5 µM

c1csc(-c2ccc(-c3cccs3)s2)c1
inactive: [1] | [3] | [4] | [15] | [5] | [6] | [7] | [8] | [9] | [10] | [12] | [14]
active: [2] 8.63 µM

CCOC(=O)CBr
inactive: [1] | [2] | [3] | [4] | [17] | [18] | [15] | [5] | [19] | [7] | [8] | [9] | [10] | [11] | [16] | [12] | [13] | [14]

C=C(C)C(=O)[O][Sn]([CH2]CCC)([CH2]CCC)[CH2]CCC
inactive: [17] | [18]
active: [1] 0.306 µM | [2] 0.433 µM | [3] 15.5 µM | [4] 34.7 µM | [15] 14.5 µM | [5] 3.24 µM | [6] 3.63 µM | [7] 1.88 µM | [8] 9.77 µM | [10] 9.77 µM | [12] 1.09 µM | [14] 2.43 µM

O=C(NC(=O)c1c(F)cccc1F)Nc1cc(Cl)c(Oc2ncc(C(F)(F)F)cc2Cl)c(Cl)c1
inactive: [1] | [2] | [20] | [4] | [17] | [18] | [15] | [5] | [6] | [7] | [8] | [9] | [10] | [12] | [13] | [14]
active: [19] 17.5 µM

CC(=O)O[C@H]1CC[C@@]2(C)C(=CC[C@@H]3[C@@H]2CC[C@]2(C)C(=O)CC[C@@H]32)C1
inactive: [1] | [2] | [20] | [4] | [17] | [18] | [15] | [5] | [6] | [19] | [7] | [8] | [9] | [10] | [12] | [13] | [14]
